# Measurements taken from the supplement of paper PMC12632987.
# Over roughly 4,500 sequences, “median log2 fold change of GCK-ALFA target abundance (FLAG IP / Myc IP barcode read proportion)” has its median near 0.078; the lowest 2% begin near -0.6. Many of the other results were omitted from the sample, so the lowest values are more common in it than they were.
# B1: GBRAP_160_4228 (protein)
# chain: METVEKIVEIFRETFLEALELIEGESEEERRVILDVAVGEIILEVEEIEEATDEMVEIVDERAEKLAERLLAARDASREERRALVEEEAKKLREELEKLA
# B2: GBRAP_52_6106 (protein)
# chain: ARARVRALVEEALALVRAGREEEARALLEAFARTANEEELELFAEALAELAREAAPEDLDAVWRLAEMAAEALEAAGWPDVLVDDLLARVAAALYERELK
# B3: GBRAP_160_4092 (protein)
# chain: SEEIEKLIEEIDELRDETKEMIKGESREERATIIRGFGGEVIMLLFESGIVSEEVEDLADELFDELVATVEANPELTEEEIFALIDETVDEIKEAIKEDH
# B4: GBRAP_80_6797 (protein)
# chain: AAAALAAALAALAEVDAELAARVAAIVATARALGVSDADLADFVAAVLELAKADKEEAAALVDETEALLAEEAARGDTANATAVIRVHAGDALLAVEELE
# B5: GBRAP_160_3998 (protein)
# chain: SEKLAALKAEIAAILAETLELARGEDAAERLAVVRVMGGQILLTLEESGIVSDEALAAVDAILDATAAEVAANPDLTDAELAALLDATLARINAVLEEHS
# B6: GBRAP_11_2747 (protein)
# chain: KKEKLKEIAKAAEKLAKLLEELIKEGVDNEELLKEAEKALKELKKLVEEYGDESLKKLVEIIEEEFKKAKEDPENALKYLQNALAAARVLAGQVLLDIEE
# B7: GBRAP_184_5076 (protein)
# chain: AVLEETLRVEDLEEARARLAALRERVADFRGTLVVLVEMPEFERETARAVLEGLAAMKAAGYVTDVTVGFDAPLTEEQVDFVVDTADALGVKVTLALPEE
# B8: GBRAP_35_5513 (protein)
# chain: SSIDTETEMLVSTLEDATLAVEDLDPETLKKIVESLAELAREFILQNKNDLEALKRVKEELEKLAEALRKRGLDDPLIKEALEKVEEVIKLAEEEIKKIE
# B9: GBRAP_160_4713 (protein)
# chain: SETAEERKKYVDEEFERAKKLIEGETIEQRAIIVEGTVGEIIMEFVEDEKATDELIDEVIEIGDELVKTILENPNLTLEEIKELIDEAREKMKEAIDKHL
# B10: GBRAP_78_6743 (protein)
# chain: KAEEVIDETIETLNEALKALSSKPIEEVGDAMLHLLDASEALIEAEEEGFPLEYIEEAARHLAAAIAEIEAKGIELPAEIMAALKASLEALKALAAEKKA
# B11: GBRAP_128_3161 (protein)
# chain: AVEEAKKKTKELMEKIKNSSLEEVEKLAKELVEMMKTASDEEVEAMAEVILEELPKLSAEKLEILADVLEEKMPELSPFGQNQAADVLVEALNEAEELEE
# B12: GBRAP_78_6611 (protein)
# chain: ETKEKILKLLEEAEELAREVRKLAPEVAEQAAELEVLLGTAIYMVDTGSESKEEILETLEEAEKAAKELKKLVEGLAEEVQKLVKEALEKIKEAIKLLKE
# B13: GBRAP_160_4329 (protein)
# chain: SEEFEKLIEFIDEEFEETKELIKGLSLEQVKVLIEGTFGEIIMEMSENESISDELVDFVVAERDALLATLDANPDLSEEEIKALIDEARERIKEALKKEA
# B14: GBRAP_125_3105 (protein)
# chain: MEEEILEALKLLAKALGFDDEDAEEAARLAREFSVKMTLYALLKAEGEEELADLVEKLTEEQAKKVLLKVAEWLKKNPNATKEEVLKKLKEVILEELEKA
# B15: GBRAP_125_3108 (protein)
# chain: SEEEILEALKRLAKALGFSEEEAEEAAELARKFSVKQTLYALFLAEGEEELADLVEKLTEEQAKRALLKLAKWLEENPNATKEEVLEQAKKILEEELAKQ
# B16: GBRAP_9_7175 (protein)
# chain: LKEAAKKAIEGLKEAKEFALEVVPEEKKEEINAAFDELIETVKKMQADDSVTKEEFRETLEKGFDKIIELAKKNLDPEIAAIVETELLTIKAEVDELLDE
# B17: GBRAP_160_3978 (protein)
# chain: SEEIEKLKKEIKELAEEAKELIEGESYEERLTIVRVMFGEILMLLMSNENVSDETEEEVAKVGDETIAYLEANPDLTEEEIKELIKEAEKKIFEILEKNE
# B18: GBRAP_160_4224 (protein)
# chain: METVEKLVKIFRENFEEALELIEGESLEEQKVILDVAAGEVILEAEEIEEATEEMVEIVDKKAEEAREELLEAREASKEEKRKLIEEHAEKLRKELEKVA
# B19: GBRAP_74_6499 (protein)
# chain: SAATEAAAEEFAALLRAGASYEELMAHLAKMNVEALNAAVIKATEVARANADELTEEQIDALAELADRVFAESEDPEAIKAAGELVKILYERELRLEAER
# B20: GBRAP_74_6501 (protein)
# chain: AAADEAAAEEFAELLRRGASYEELMAHIAEMNVAALDLAVIKATEEARENAEKLTEEQIDALAELADRVFAESENPEAIAAAGELVKILYETEERRRAEE
# B21: GBRAP_26_5460 (protein)
# chain: MEEAERAAEAEVRAIAARLPDPRVAAAVVAEFSTELLEAEEAIENGEDPKEAFRKAREEFLAEARELMEEAGLSPEEIAAFEAELSAVFDKLEAEVLAEL
# B22: GBRAP_52_6294 (protein)
# chain: SMEEVEKKAKEIVELVKEGKLEEAIELAKKFVEENSLEEALELGKLLIEKIEELTPEEAELMLEVIEALAEEIEKEFGAEEEADILEAEAAAAAYKVLQK
# B23: GBRAP_160_4717 (protein)
# chain: SETAEKLKEYVDEEFDEAEELMKGESIEQRAIILEGTVGEIIMELFENPDASDELIDEVLKIGDEAVATLKANPDLSDEEIEELLDEARDKMKEAIDKHL
# B24: GBRAP_137_3636 (protein)
# chain: PNVTITTKTEDDLVEINIEFDDPELAEEVAELIEDVAHKHGALALSIEINEDGTLDATIWVPKEKAQALLDALIKALKEKFNATVTVIDEDTGEVKTIKA
# B25: GBRAP_137_3623 (protein)
# chain: KKVKITFYEEDGVAIAEITADTSVDKEKVLEIVEEVAEKHGVKLVVALTEPDEPAVFYLVGTPEQVIAAVKELIKRLKEELGIEVELSSEGAEELVEEVK
# B26: GBRAP_137_3622 (protein)
# chain: KKVTITFYEEDGVAIAEITADTSVDKEKVLALVEEVAEEHGVQLVEALVEPDEPLVLYLVGTPEQVIAAVKDLIERLKSELGIEVVLESEGAEELVEEVK
# B27: GBRAP_160_4497 (protein)
# chain: SERKERAKERARELVEEAAEAIREEEGEGKEQIARAYAGDIALELLELGVVSEEQEEEVLRLAEEGFRRMVEASEKGEEELERAAEELKRRLEELIEEFA
# B28: GBRAP_160_4123 (protein)
# chain: KEKKRKTLLDSAKDVEETLKIIEDLSPEEAGTLAIVTLGQILLDNDELDDEFPEIEKLADEAIEKLRETAKTDPEKLKELSKELLEEIRELLLKKAEELK
# B29: GBRAP_52_5921 (protein)
# chain: SDEEARALAEAILEAALAGREDELRALIKRLVEEKSLEEIKRVIEELARLTAELGPEHYDLFADIMDLLLDAAEEAGRDVEEVDYAIAEAAGLLYDAEQA
# Molecular target: GABARAP, O95166
# Sequence (O95166 whole entry, the tested form may be a part): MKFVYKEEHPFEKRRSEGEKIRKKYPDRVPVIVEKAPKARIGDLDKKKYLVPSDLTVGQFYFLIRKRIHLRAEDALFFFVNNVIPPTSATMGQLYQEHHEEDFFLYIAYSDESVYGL
# Assay: median log2 fold change of GCK-ALFA target abundance (FLAG IP / Myc IP barcode read proportion) (log2 ratio); each designed protein is fused to an ALFA-tag nanobody in HEK293 cells to bring the named protein to FLAG-tagged glucokinase (GCK); Myc marks an untargeted standard; higher = target protein stabilised (more abundant)
# Conditions: target protein: 3xFLAG-MCP-GCK-ALFA reporter; HEK293 landing pad (RPLP)
# Outline: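 Sequencing of reverse-transcribed, amplified circular RNA barcodes from anti-FLAG and anti-Myc immunoprecipitates provided the readout for an ALFA-nanobody-fused binder library recombined into HEK293 landing-pad cells. Those cells were induced with 2 μg mL^−1 doxycycline, transfected with a plasmid expressing a FLAG-tagged target and a Myc-tagged standard, and lysed after 48 h. Target abundance is the per-binder median log2 ratio of FLAG to Myc barcode read proportions. Only barcodes at a proportion of ≥10^−7 in both replicates and binders with ≥3 barcodes per replicate were kept, with a 10^−6 pseudocount added before the two replicates were pooled.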
row,Binder,median log2 fold change
1,B1,-0.393
2,B2,-0.266
3,B3,-0.649
4,B4,-0.147
5,B5,-0.533
6,B6,-0.119
7,B7,0.0481
8,B8,0.222
9,B9,-0.628
10,B10,-0.0804
11,B11,0.0696
12,B12,0.172
13,B13,-0.22
14,B14,-0.694
15,B15,-0.437
16,B16,0.286
17,B17,0.206
18,B18,-0.617
19,B19,-0.772
20,B20,0.0485
21,B21,0.197
22,B22,0.0653
23,B23,-0.000956
24,B24,-0.117
25,B25,-0.628
26,B26,-0.288
27,B27,0.292
28,B28,0.128
29,B29,-0.394
